This is an account of results in PubChem BioAssay.

Sequence of Tumor necrosis factor receptor superfamily member 10B (Homo sapiens) (O14763 whole entry, looked up): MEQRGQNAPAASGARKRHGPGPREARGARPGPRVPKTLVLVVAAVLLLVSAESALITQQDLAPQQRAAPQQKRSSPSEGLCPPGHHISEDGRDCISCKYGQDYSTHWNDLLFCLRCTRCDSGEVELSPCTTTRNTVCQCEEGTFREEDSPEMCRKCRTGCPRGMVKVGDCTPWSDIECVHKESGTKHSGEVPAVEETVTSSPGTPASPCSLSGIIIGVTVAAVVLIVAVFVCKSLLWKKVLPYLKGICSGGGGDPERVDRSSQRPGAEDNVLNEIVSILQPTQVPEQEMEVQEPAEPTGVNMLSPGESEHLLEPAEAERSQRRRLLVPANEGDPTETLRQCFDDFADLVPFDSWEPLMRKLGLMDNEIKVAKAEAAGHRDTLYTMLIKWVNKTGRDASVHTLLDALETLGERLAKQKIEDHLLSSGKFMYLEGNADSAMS

The first experiment addresses Tumor necrosis factor receptor superfamily member 10B (Homo sapiens) (UniProt O14763). The experiment can be described thus: caspase-8 TRAIL sensitization, hit retest, confirmation, cell-based, NB7+caspase-8, with/without TRAIL, luminescence panel (AID 651596). The note with it: NB7 neuroblastoma + caspase-8, TRAIL sensitization, luminescence viability, with TRAIL, mean of runs, at 10 µM, stronger effect = higher value.
Regarding `CC1CCN(S(=O)(=O)c2ccc3c(c2)C(=NO)c2cc(S(=O)(=O)N4CCC(C)CC4)ccc2-3)CC1`, the activity is 98.2%.

For `COc1cccc(/C=C2\CCc3ccccc3C2=O)c1`, the activity is 83.4%.

As for `COc1ccc(/C=N/Nc2nnc(Cc3ccccc3)c(=O)[nH]2)cc1OC`, the activity is 60.6%.

As for `c1ccc(CSc2ccc(-c3ccco3)nn2)cc1`, the activity amounted to 57.6%.

`CCOC(=O)c1cccc(N2C(N)=NC(N)=NC2(C)C)c1`: the activity was found to be 52.6%.

As to `COC(=O)c1c(-c2ccccc2)csc1NC1=NS(=O)(=O)c2ccccc21`, the activity is 74.7%.

With `Cn1c2ccccc2c(=O)c2ccc(C#CC3(O)CCCCC3)cc21`, the activity was 91.3%.

Consider `CCCCN(CC)CCCNC(=O)C1c2ccccc2C(=O)N(C)C1c1cn(C)c2ccccc12` (configuration not stated), for which the activity turned out to be 71.8%.

Regarding `O=C(CCl)N(CCc1ccccc1)CCc1ccccc1`, the activity is 99.4%.

`Oc1ccc(-c2cnc(-c3ccc(O)cc3)nc2)cc1`: the activity was found to be 88.2%.

As to `O=C(NC1CCCCC1)c1n[nH]c2c1CCCCC2`, the activity was determined as 82.1%.

Take `Cc1cc(NC(=O)CSc2nnc(-c3ccc4c(c3)OCCO4)o2)no1`: the activity is 52.1%.

`O=C1c2ccc(Cl)cc2S(=O)(=O)c2cccc(C(=O)N3CCN(c4ccc(Cl)cn4)CC3)c21`: the activity stood at 94.8%.

Consider `Cc1nc2cc(NC(=O)Nc3nccs3)ccc2n1C`, for which the activity was 63.5%.

Turning to `COn1c(SCc2ccc(C)cc2C)nc2ccccc2c1=O`, the activity was found to be 69.7%.

Turning to `O=[N+]([O-])c1c(Nc2ccccc2O)cc(Cl)c2nonc12`, the activity worked out at 63.9%.

Consider `CCOc1ccc2cc(C#N)c(SCC(=O)OC)nc2c1`, for which the activity came out at 57.9%.

As for `CCC1CCCCN1c1ccc([N+](=O)[O-])cc1/C=N/NC(=O)Cn1c2ccccc2c(=O)c2ccccc21` (configuration not stated), the activity stood at 60.3%.

As for `Nc1nc(N)c2c(ccc3nccc32)[nH]1`, the activity stood at 73.3%.

Take `C[C@H](NC(=O)c1ncn2c1c(=O)[nH]c1ccc(Br)cc12)c1ccccc1`: the activity was 27.2%.

Regarding `CCC(C)c1ccc(O)c(/C=N/O)c1` (configuration not stated), the activity was determined as 38%.

In the case of `CN(C)c1ccc(Sc2ccc3nc(N)nc(N)c3c2)cc1`, the activity came out at 62.9%.

Tested on in a further experiment: not listed separately
The description is as above. The note with it: NB7 neuroblastoma + caspase-8, without TRAIL, luminescence viability, without TRAIL, mean of runs, at 10 µM.
Turning to `CC(C)C[C@H](NC(=O)c1nc[nH]c1C(=O)N[C@@H](CC(C)C)C(=O)OC(C)(C)C)C(=O)OC(C)(C)C`, the activity was 63.2%.

Consider `CCC(C)c1ccc(-c2cc(C(=O)OCC(=O)Nc3cc(C)on3)c3ccccc3n2)cc1` (configuration not stated), for which the activity came to 85.7%.

In the case of `CC(=O)Nc1ccc(/C=N/Nc2nc3ccccc3[nH]2)cc1`, the activity was found to be 75.5%.

For the compound `O=C1Nc2cc(C(=O)NCCN3CCCCCC3)ccc2S/C1=C/c1ccccc1F`, the activity was 96%.

As to `Cc1ccc(NC(=O)c2ccc3nsnc3c2)c(Cl)c1`, the activity came out at 58.2%.

On to `Cc1ccsc1/C=N/NC(=O)c1ccc2c(c1)OCCO2`, for which the activity stood at 68.2%.

Consider `O=C(Nc1ccc2c(c1)OCO2)c1ccc(Cl)cc1Cl`, for which the activity is 67.6%.

For `COc1cccc(/C=C2/Sc3ccc(C(=O)NCCN4CCCCCC4)cc3NC2=O)c1`, the activity was 73.3%.

With `COC(=O)c1c(NC(=O)c2nc3ccccc3s2)sc2c1CC(C)(C)NC2(C)C`, the activity came out at 98.3%.

Regarding `C/C(Cn1nnc([N+](=O)[O-])n1)=N\NC(=O)c1ccccc1O`, the activity turned out to be 51%.

Consider `CSc1ccc(/C=C/C(=O)c2c(O)cc(C)oc2=O)cc1`, for which the activity stood at 82.2%.

In the case of `O=C(COc1ccc2ccccc2c1)Nc1nccs1`, the activity came out at 55.8%.

For `Cc1ccc(NC(=O)COc2ccccc2[N+](=O)[O-])nc1`, the activity stood at 62.8%.

Consider `Cc1ccc(NC(=O)Cn2ncc(Cl)c(Cl)c2=O)cc1S(=O)(=O)N1CCCCC1`, for which the activity amounted to 99.5%.

Regarding `O=C(Nc1ccc2c(c1)OCCO2)c1ccc(Cl)cc1Cl`, the activity turned out to be 66.6%.

On to `COc1ccc(C=Cc2ccc3ccccc3n2)c(OC)c1`, for which the activity stood at 68.5%.

As for `COc1ccc(-n2cc(C(=O)c3ccccc3O)cn2)cc1`, the activity came to 29.7%.

With `CCCc1cc(=O)[nH]c(SCC(=O)c2c(N)n(CC(C)C)c(=O)n(C)c2=O)n1`, the activity worked out at 83.7%.

As to `CC1CCN(S(=O)(=O)c2ccc3c(c2)C(=NO)c2cc(S(=O)(=O)N4CCC(C)CC4)ccc2-3)CC1`, the activity came out at 99%.

On to `COc1cccc(/C=C2\CCc3ccccc3C2=O)c1`, for which the activity was 78.5%.

With `COc1ccc(/C=N/Nc2nnc(Cc3ccccc3)c(=O)[nH]2)cc1OC`, the activity turned out to be 59.2%.

Turning to `c1ccc(CSc2ccc(-c3ccco3)nn2)cc1`, the activity amounted to 45.9%.

`CCOC(=O)c1cccc(N2C(N)=NC(N)=NC2(C)C)c1`: the activity was 69.5%.

For the compound `COC(=O)c1c(-c2ccccc2)csc1NC1=NS(=O)(=O)c2ccccc21`, the activity was 73.3%.

Take `Cn1c2ccccc2c(=O)c2ccc(C#CC3(O)CCCCC3)cc21`: the activity was found to be 83.4%.

As for `CCCCN(CC)CCCNC(=O)C1c2ccccc2C(=O)N(C)C1c1cn(C)c2ccccc12` (configuration not stated), the activity turned out to be 69.7%.

As for `O=C(CCl)N(CCc1ccccc1)CCc1ccccc1`, the activity was found to be 98.2%.

For `Oc1ccc(-c2cnc(-c3ccc(O)cc3)nc2)cc1`, the activity was found to be 93.3%.

For `O=C(NC1CCCCC1)c1n[nH]c2c1CCCCC2`, the activity was determined as 80.8%.

For the compound `Cc1cc(NC(=O)CSc2nnc(-c3ccc4c(c3)OCCO4)o2)no1`, the activity came out at 58.8%.

As for `O=C1c2ccc(Cl)cc2S(=O)(=O)c2cccc(C(=O)N3CCN(c4ccc(Cl)cn4)CC3)c21`, the activity came to 83.5%.

With `Cc1nc2cc(NC(=O)Nc3nccs3)ccc2n1C`, the activity worked out at 60.8%.

On to `COn1c(SCc2ccc(C)cc2C)nc2ccccc2c1=O`, for which the activity stood at 35.5%.

With `O=[N+]([O-])c1c(Nc2ccccc2O)cc(Cl)c2nonc12`, the activity came to 98.3%.

As to `CCOc1ccc2cc(C#N)c(SCC(=O)OC)nc2c1`, the activity is 50.3%.

`CCC1CCCCN1c1ccc([N+](=O)[O-])cc1/C=N/NC(=O)Cn1c2ccccc2c(=O)c2ccccc21` (configuration not stated): the activity stood at 66.7%.

On to `Nc1nc(N)c2c(ccc3nccc32)[nH]1`, for which the activity was determined as 78.7%.

Turning to `C[C@H](NC(=O)c1ncn2c1c(=O)[nH]c1ccc(Br)cc12)c1ccccc1`, the activity was 7.95%.

Regarding `CCC(C)c1ccc(O)c(/C=N/O)c1` (configuration not stated), the activity amounted to 56.6%.

For `CN(C)c1ccc(Sc2ccc3nc(N)nc(N)c3c2)cc1`, the activity worked out at 73%.
